Bioassay records (PubChem)
sEH inhibitor = soluble epoxide hydrolase inhibitors, primary screen, biochemical, human sEH. inhibition, % at 2 µM. hit rate 0.34% among 91,000. AID 707, 2007. recombinant human sEH enzymatic activity assay; in the data active = inhibition above about 80%
CYP2C19 inhib = blockers of cytochrome P450 2C19 activity – biochemical, luminescence, ADME assay, primary screen; CYP2C19 Supersomes, luciferin-H EGE luminescence, 30 min; inhibition, % at 5 µM; AID 778, 2007; P33261; hit rate 21% among 96,000;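 active = CYP2C19 inhibition above a set limit at 5 µM in the primary screen, cut at about 50% in these data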;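 note: plate controls were negative control wells for no effect and 2.5 mM tranylcypromine positive control for full effect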
Target sequence (P33261 whole entry, looked up): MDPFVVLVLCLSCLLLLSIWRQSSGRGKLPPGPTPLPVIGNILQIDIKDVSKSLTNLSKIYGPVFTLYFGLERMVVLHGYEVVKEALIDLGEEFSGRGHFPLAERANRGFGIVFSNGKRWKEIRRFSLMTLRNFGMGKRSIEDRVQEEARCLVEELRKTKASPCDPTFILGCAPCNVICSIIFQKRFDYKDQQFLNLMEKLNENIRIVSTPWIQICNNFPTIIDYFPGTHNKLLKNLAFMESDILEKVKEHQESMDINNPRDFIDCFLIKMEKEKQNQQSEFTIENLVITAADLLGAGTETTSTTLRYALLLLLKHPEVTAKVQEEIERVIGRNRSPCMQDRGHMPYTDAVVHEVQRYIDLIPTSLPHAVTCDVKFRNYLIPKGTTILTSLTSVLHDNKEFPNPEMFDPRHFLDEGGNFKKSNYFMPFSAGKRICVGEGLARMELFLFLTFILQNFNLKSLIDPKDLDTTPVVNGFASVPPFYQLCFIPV
CYP2C9 activ = human CYP2C9 activators, primary screen, biochemical, luminescence; recombinant CYP2C9, luciferin-H conversion; active compounds read high; factor 1 = untreated enzyme, 0 = blocked; activation factor at 5 µM; hit rate 1.4% among 96,000;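 active = activation factor of 2 or more for CYP2C9 at a 5 µM dose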;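 note: 0 = sulfaphenazole-blocked wells and 1 = vehicle-only wells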
CYP2C19 activ = human CYP2C19 activators, primary screen, biochemical, luminescence; activation factor at 5 µM; 96,000 tested, under 10 active; AID 1025, 2008; Cytochrome P450 2C19 (Homo sapiens), P33261; recombinant CYP2C19, luciferin-H EGE luminescence; active compounds read high; 0 = fully inhibited enzyme, 1 = untreated enzyme;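 active = activation factor of at least 2 at 5 µM in the primary screen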;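 note: 0 = wells with 2.5 mM tranylcypromine and 1 = vehicle-only wells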
CYP2C9 inh = blockers of cytochrome P450 2C9 activity – biochemical, luminescence, ADME assay, primary screen; P11712; CYP2C9 Supersomes, luciferin-H conversion; inhibition, % at 5 µM; hit rate 20% among 96,000;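 active = blocking of liver enzyme CYP2C9 beyond about 50% at 5 µM, limit read from the data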
sEH act = soluble epoxide hydrolase activators, primary screen, biochemical, human sEH. purified human sEH enzymatic activity, activator screen. activation, % at 2 µM. hit rate 0.04% among 91,000; in the data active = activation above about 37%
* marks the source's active call; other numbers are inactive results; x = no result given. An excerpt weighted towards active compounds, which were near 27% of everything screened.

SMILES	sEH inhibitor	CYP2C19 inhib	CYP2C9 activ	CYP2C19 activ	CYP2C9 inh	sEH act
Cc1ccc(S(=O)(=O)N2CN(Cc3ccco3)c3nc4ccccc4nc32)cc1	-12.3	75.5*	0.1	0.2	90.0*	9.2
O=C(NCc1ccc(Cl)cc1)c1ccc(Br)o1	13.9	95.2*	0.4	0	59.1*	-11.6
O=C(CSc1n[nH]c(-c2ccc(S(=O)(=O)N3CCCCC3)cc2)n1)Nc1nccs1	47.1	3.6	0.1	1	87.1*	-46.4
COc1ccc(OC)c(NC(=O)C2CCCN(S(=O)(=O)c3cccc4nsnc34)C2)c1 (stereo not drawn)	-6.2	67.4*	0.7	0.3	34.4	8.0
Cc1cc(NC(=O)CCC(=O)N(c2ccc(F)cc2)C(C(=O)NC2CCCC2)c2ccncc2)no1 (stereo not drawn)	-10.9	48.5	0.7	0.5	29.6	11.5
CN(C)c1ccc(N=c2sc3ccccc3n2C)cc1	4.3	97.5*	0.2	0	76.8*	-1.4
O=C(O)c1cn[nH]c1-n1cnnn1	-3.4	-17.9	1.3	1.2	-32.9	2.9
N#CCCSCc1ccc(OCC(=O)O)cc1	2.4	-9.6	1.3	1.1	-34.9	-1.0
CCOC(=O)C1=C(C)N=C2c3ccccc3C(=O)C2C1c1ccc(C)cc1 (stereo not drawn)	-8.4	23.8	0.3	0.8	68.8*	11.0
O=c1cc(C(F)(F)F)nc(-c2ccccc2)[nH]1	-1.9	0.2	0.7	1	30.4	0.6
CCc1ccc(NC(=O)CSC2=C(C#N)C(c3ccco3)C3=C(CCCC3=O)N2)cc1 (stereo not drawn)	13.7	32.8	0.8	0.7	19.3	-12.2
Cn1c(=O)n(Cc2ccc(F)cc2)c(=O)c2c1nc1n2CCCN1C1CCCCC1	-0.8	11.5	1	0.9	2.1	0.9
COC(=O)c1cc(-c2ccc(OC)c(OC)c2)n[nH]1	6.1	55.0*	0.8	0.4	21.4	-4.7
CCSc1nnc(NC(=O)c2c(-c3ccccc3Cl)noc2C)s1	-9.6	99.6*	0.1	0	94.7*	9.1
O=C(Nc1ccc2c(c1)ncn2C1CCCCC1)c1ccco1	x	8.3	0.8	0.9	18.1	x
CCCn1c(SCC(=O)N2CCCc3ccccc32)nnc1-c1ccccn1	x	78.9*	1.1	0.2	-8.3	x
COC(=O)/C=C(\C)NC(=O)c1ccccc1Cl	-4.3	80.1*	0.9	0.2	11.3	5.8
CCOC(=O)N1CCN(C(=O)CCCOc2ccccc2)CC1	2.1	13.4	1.1	0.9	-7.0	1.4
CN=C(Nc1ccc(Cl)cc1)c1ccc(C(F)(F)F)cc1	-10.2	80.0*	0.7	0.2	25.3	12.5
O=C(Nc1ccc(Cl)cc1)C(c1ccccc1)N(CCO)CCO (stereo not drawn)	3.1	63.2*	0.3	0.4	66.4*	-1.2
CC(=O)c1ccc(NC(=O)c2ccc3nc(-c4ccco4)c(-c4ccco4)nc3c2)cc1	-2.6	5.6	0.7	0.9	27.2	3.3
CCOCCCNC(=O)C(NC(=O)CC1NC(=O)NC1=O)c1ccc(Cl)cc1 (stereo not drawn)	-1.3	-13.4	1	1.1	-4.2	1.6
CCn1c(C)c(C(C)=O)c(SC)nc1=S	0.2	-6.0	1	1.1	-2.3	-2.0
CCOC(=O)c1c(CN2CCOCC2)n(-c2ccccc2)c2cc(Br)c(OC)cc12	7.3	52.5*	0.2	0.5	78.5*	-10.5
COc1ccc(S(=O)(=O)N(CCCN2CCCC2=O)Cc2cc3cc(C)c(C)cc3[nH]c2=O)cc1	-11.0	22.5	0.3	0.8	67.6*	8.7
